Measurements reported in PubChem BioAssay (NCI).
Compounds without any hit were thinned out: in the full panel of roughly 83,000, 20% have a hit.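 Testing used 96-well plates and a 48-hour single-concentration exposure. Example: -40 means 40% of the starting cells died.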 Values without a mark were called inactive. Activity calls are given as the source filed them. The calls were made as follows: active = growth percent below 10; inactive = the rest.

Experiments:
Experiment in all cases: NCI-60 one-dose screen, 48 h (100 = growth as untreated, 0 = no growth, -100 = all killed)
Settings in all cases: 10 µM unless noted
SK-MEL-2 melanoma = test system: SK-MEL-2 melanoma
EKVX NSCLC = test system: EKVX NSCLC
SN12C renal = test system: SN12C renal
UO-31 renal = test system: UO-31 renal
TK-10 renal = test system: TK-10 renal
ACHN renal = test system: ACHN renal
CAKI-1 renal = test system: CAKI-1 renal
A498 renal = test system: A498 renal
CCRF-CEM leukemia = test system: CCRF-CEM leukemia
MOLT-4 leukemia = test system: MOLT-4 leukemia
SR leukemia = test system: SR leukemia
RPMI-8226 leukemia = test system: RPMI-8226 leukemia
OVCAR-8 ovarian = test system: OVCAR-8 ovarian
OVCAR-5 ovarian = test system: OVCAR-5 ovarian
OVCAR-4 ovarian = test system: OVCAR-4 ovarian
SK-OV-3 ovarian = test system: SK-OV-3 ovarian
IGROV1 ovarian = test system: IGROV1 ovarian
HS 578T breast = test system: HS 578T breast
NCI/ADR-RES ovarian = test system: NCI/ADR-RES ovarian

Row | SMILES | growth (SK-MEL-2 melanoma) [%] | growth (EKVX NSCLC) [%] | growth (SN12C renal) [%] | growth (UO-31 renal) | growth (TK-10 renal) [%] | growth (ACHN renal) [%] | growth (CAKI-1 renal) [%] | growth (A498 renal) | growth (CCRF-CEM leukemia) [%] | growth (MOLT-4 leukemia) | growth (SR leukemia) | growth (RPMI-8226 leukemia) | growth (OVCAR-8 ovarian) [%] | growth (OVCAR-5 ovarian) [%] | growth (OVCAR-4 ovarian) [%] | growth (SK-OV-3 ovarian) [%] | growth (IGROV1 ovarian) [%] | growth (HS 578T breast) [%] | growth (NCI/ADR-RES ovarian)
1 | CCC1=Cc2c(OC)cccc2OC12C=Cc1c(OC)cccc1O2 (stereo not given) | 65.8 | 52.4 | 42 | 39.8% | 101 | 35.9 | 28.4 | 6.92% (active) | 16.2 | 15.8% | 15.2% | 25.2% | 24.3 | 36.5 | 76.7 | 56.5 | 29.8 | 28.4 | -24.2% (active)
2 | O=C1c2ccccc2C23C(=C(c4cncnc4)c4ccccc42)CCCN13 (stereo not given) | 106 | 100 | 96.4 | 85.6% | 97 | 99.2 | 78.5 | 96.4% | 102 | 107% | 96.1% | 103% | 104 | 96.5 | 93.3 | 118 | 107 | 95 | 103%
3 | Cc1c(C(=O)/C=C/c2ccc(Cl)cc2)nnn1-c1ccc2oc(=O)ccc2c1 | 110 | 91.2 | 92.3 | 73.4% | 104 | 94.6 | 88.6 | 103% | 92.3 | 98.9% | 91% | 54.2% | 99.4 | 97.9 | 105 | 106 | 102 | 109 | 88.4%
4 | N#Cc1c(-c2cccs2)c(C#N)c(=O)n(Cc2nc3ccccc3[nH]2)c1N | 92.6 | 90.9 | 91.8 | 60% | 152 | 96.8 | 80.7 | 118% | 101 | 102% | 92.5% | 95.9% | 95.1 | 116 | 99.6 | 95.4 | 61.7 | 102 | 99.5%
5 | Nc1ccc(Nc2ncnc3sc4c(c23)CCN(Cc2ccccc2)C4)cc1 | 109 | 102 | 96.8 | 83.8% | 134 | 91.7 | 90.8 | 95.3% | 95.1 | 87.8% | 82.9% | 94.3% | 99.3 | 107 | 96.8 | 113 | 101 | 98.2 | 101%
6 | O=C1/C(=C/C=C/c2ccco2)SC(=S)N1Cc1ccccc1 | 102 | 98 | 99.2 | 83.9% | 124 | 104 | 81 | 88.9% | 93.5 | 96.4% | 46.3% | 93.6% | 100 | 105 | 95.1 | 103 | 92.9 | 104 | 99.8%
7 | NS(=O)(=O)c1cccc(Nc2nc(SCC(=O)c3ccc(Cl)cc3)nc3c2CCC3)c1 | 98 | 97.7 | 98 | 90.9% | 119 | 92.4 | 86.7 | 79.4% | 98.3 | 105% | 98.7% | 97.3% | 82.8 | 103 | 95.8 | 95.7 | 99.8 | 81 | 96.7%
8 | Brc1ccc(-c2cc(-c3ccc4c(c3)OC=CO4)n[nH]2)s1 | 97.3 | 74.6 | 99.1 | 87.7% | 149 | 97.7 | 62.9 | 90.7% | 79.4 | 72.6% | 54.7% | 93.6% | 96.4 | 105 | 88 | 88.1 | 81 | 92.2 | 76.8%
9 | CCCCCc1ccc(S(=O)(=O)Nc2cc(-c3csc(N)n3)ccc2OC)cc1 | 112 | 86.4 | 89.2 | 53.5% | 113 | 98 | 88.4 | 96.6% | 57.4 | 78.6% | 98.9% | 78.2% | 95.9 | 110 | 100 | 127 | 84.5 | 97.1 | 88%
10 | O=C(/C=C/c1ccc(F)cc1)Nc1cccc2cccnc12 | 107 | 91.4 | 101 | 84.1% | 147 | 105 | 91.4 | 114% | 105 | 105% | 103% | 94.2% | 106 | 104 | 93.3 | 90.2 | 71.8 | 112 | 102%
11 | O=C1[C@H]2Cc3c([nH]c4ccccc34)[C@H](c3ccc(Cl)cc3)N2C(=O)CN1C1CCN(CC2CCCCC2)CC1 | 98.2 | 81.5 | 69.7 | 39.1% | 112 | 74.8 | 37.9 | 80.4% | 39.3 | 35.1% | -5.73% (active) | 23.4% | 74.9 | 96.1 | 72.7 | 93.8 | 72.2 | 74.4 | 68.5%
12 | Clc1ccc2[nH]cc(-c3nn4cc(-c5ccncc5)nc4s3)c2c1 | 79 | 56.5 | 33.9 | 39.6% | 125 | 30.3 | 54.5 | 90.8% | 75.2 | 81.8% | 28.8% | 53.2% | 10.6 | 98.8 | 43.2 | 15.4 | 44.6 | 31.2 | 2.69% (active)
13 | O=C1C(SCc2ccccc2)=C(Cl)CN1c1ccc(Cl)cc1 | 79.9 | 106 | 100 | -88.1% (active) | 111 | 98.1 | 90.7 | 114% | 70.8 | 68% | 1.35% (active) | 88.8% | 95.2 | 109 | 103 | 117 | 104 | 100 | 105%
14 | CS(=O)(=O)c1nccc(-c2c(-c3cccc(OCc4ccc(Cl)c(C(F)(F)F)c4)c3)nc3sccn23)n1 | 107 | 78.9 | 74.7 | 0.98% (active) | 112 | 71.9 | 73.7 | 98.3% | 13.2 | 9.69% (active) | 9.33% (active) | -16.8% (active) | 99.3 | 101 | 71.9 | 104 | 34.1 | 41.1 | 98.2%
15 | Cc1ccc(C(=O)CSc2nnc(-c3ccc(-c4ccc(Cl)cc4)nc3C)o2)cc1 | 112 | 68.6 | 99.7 | 93.9% | 191 | 95.4 | 95.8 | 98.2% | 108 | 103% | 96.5% | 96.7% | 107 | 102 | 101 | 98.1 | 91.6 | 102 | 100%
